NS1 function inh – qHTS Assay for Inhibitors of Influenza NS1 Protein Function; Potency, µM (top dose mostly 46.1 µM), for inactives: at the highest dose activity, positive = more growth; hit rate 0.4% among 270,000; calls by dose curve; note: actives are rising curves; nearly all actives have a fitted effect of over 50% in size
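Recovery from NS1-induced slow growth read by OD600 in budding yeast switched to galactose assay medium (pH 6.0, -URA) at 1:100 dilution. Compound 23 nl per well; the matching strain lacking NS1 serves as control.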
Pf growth 48h – Primary qHTS for delayed death inhibitors of the malarial parasite plastid, 48 hour incubation. P. falciparum luciferase growth in erythrocytes, 48 h. Potency, µM (top dose mostly 28.7 µM), for inactives: at the top dose activity change, negative = inhibition, hits mostly inhibitors. hit rate 5.9% among 310,000; note: % is set by controls: 0 for no effect and ±100 for the full control effect
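Luciferase-expressing parasites in RBCs, 2% Hct / 0.1% parasitemia final; RPMI 1640 + 0.5% Albumax; 37 C, 5% CO2, one generation; luminescence read-out, lower signal = inhibition.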
HCV inhibitor – qHTS Assay for Inhibitors of Hepatitis C Virus (HCV) | Huh7.5.1 HCVcc-Cre infection, luciferase reporter, 44 h | hit rate 3.4% among 340,000 | Potency, µM (series often up to 41.8 µM), without a hit: top-dose activity change, negative = inhibition, most hits filed as inhibitors; note: % is set by controls: 0 for no effect and ±100 for the full control effect
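Infectious HCV cell culture screen: compound-treated cells (1,000/well, pre-plated 4 h) are infected with HCVcc-Cre at roughly 0.5 moi and grown 44 h. Infection is quantified by luciferase signal after 15 min substrate incubation at room temperature.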
SARS PLP yeast – qHTS of Yeast-based Assay for SARS-CoV PLP. Potency, µM (top dose mostly 32.9 µM), without a hit: at the highest dose activity, positive = growth rescue, most hits filed as activators. S. cerevisiae expressing SARS-CoV PLpro, growth rescue. hit rate 0.19% among 330,000; calls by dose curve; note: 0% is about no effect; nearly all actives have a fitted effect of over 55% in size
Pf growth 96h – Primary qHTS for delayed death inhibitors of the malarial parasite plastid, 96 hour incubation. hit rate 6.9% among 320,000. P. falciparum luciferase reporter growth, 96 h. Potency, µM (top dose mostly 28.7 µM), without a hit: at the highest dose activity change, negative = inhibition, hits mostly inhibitors. AID 504834, 2011; note: % is set by controls: 0 for no effect and ±100 for the full control effect
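Two-generation exposure (96 h) targets delayed-death phenotype. Reporter parasites carrying integrated firefly luciferase, in red cells at 2% hematocrit and 0.05% parasitemia final, kept at 37 C, 5% CO2; luminescence loss indicates inhibition.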
AMA1-RON2 inh – qHTS for Inhibitors of AMA1-RON; Towards Development of Antimalarial Drug Lead: Primary Screen | AlphaScreen AMA1-biotinylated RON2 peptide binding | Potency, µM (highest dose often 58.2 µM), without a hit: top-dose activity change, negative = inhibition, most hits filed as inhibitors | Plasmodium falciparum AMA1 (3D7) - RON2 peptide interaction | hit rate 0.2% among 360,000;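 note: 0% = vehicle wells and -100% = peptide control; nearly all actives have a fitted effect of over 45% in size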
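AMA1 (3D7) with his tag at 25 nM final met compounds first, then biotinylated RON2 peptide at 25 nM; detection used donor plus acceptor beads, 10 µg/mL apiece, read by AlphaScreen after 30 min at room temperature.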
Active calls of the source: *; ? = inconclusive; / = no result shown; [ ] = remark or other dose. A selection: hits, their analogues and other compounds. The true share with any hit is near 12%. Unless noted, calls come from the whole dose curve; as a rule, active = well fitted curve in the direction sought with a large enough effect; inconclusive = small, poorly fitted or top-dose-only effect, or another doubt; inactive = no such curve, though single readings can be large; an effect the other way counts as inactive or inconclusive. Potency is the fitted concentration of half-maximal effect.

SMILES	NS1 function inh	Pf growth 48h	HCV inhibitor	SARS PLP yeast	Pf growth 96h	AMA1-RON2 inh
C=CCn1cc(C(=O)OC)c(=O)c2cc(S(=O)(=O)N3CCCCCC3)ccc21	/	?	11.4%	3.0%	0.0%	8.2%
N#Cc1cccc(C#N)c1Oc1ccc(S(=O)(=O)Nc2ccc(Cl)cc2)cc1	-3.1%	-15.7%	?	0.5%	0.0%	3.4%
Cc1c(C(=O)NCC2CCCO2)oc2ccc(S(=O)(=O)N3CCCC3)cc12 (centres undefined)	-0.4%	?	-0.3%	7.8%	/	20.9%
CCCCCOC(=O)Nc1nc(=O)n(C2O[C@H](C)[C@@H](O)[C@@H]2O)cc1F (some centres undefined)	/	-28.7%	/	/	?	/
CCOP(=O)(OCC)C(NC(=O)c1cccs1)c1ccccc1 (centres undefined)	1.0%	0.9%	-13.6%	2.1%	9.7%	0.0%
COc1ccc(OC)c(CNC(=O)CCC(=O)N2Cc3cccc(OC)c3Oc3ncccc32)c1	12.7%	-24.8%	-9.0%	19.1%	?	-2.9%
COC(=O)C1=C(c2ccc(F)cc2OCc2ccccc2)C[C@@H]2CC[C@H]1N2C(=O)NCc1ccc(F)cc1	/	10.4µM*	?	-8.7%	?	3.9%
COc1ccc2c(c1)CC=C1C2CCC2(C)C(=O)C(=NO)CC12 (centres undefined)	/	/	-15.1%	/	/	5.7%
CC(C)NC(=O)C(C)N1CCN(S(=O)(=O)c2ccc3ccccc3c2)CC1 (centres undefined)	-4.6%	22.8%	-23.6%	0.5%	16.0%	-12.7%
COc1ccc(CN2C(=O)Cc3c2nc(N)c2c(N)nc(N4CCOCC4)c(C#N)c32)cc1	-41.0%	?	?	-1.1%	?	65.8%
Cc1cc(C)nc(SCC(=O)c2ccc(C)c(C)c2)n1	-11.9%	-0.2%	-1.9%	-1.8%	9.28µM*	-10.4%
CC1CCCCN1S(=O)(=O)c1ccc(C(=O)Nc2ccccc2-c2nc3ccccc3[nH]2)cc1 (centres undefined)	-5.1%	1.85µM*	?	-15.0%	?	10.3%
CCCCCCSc1nnc2[nH]c(=O)cc(N)n12	-5.8%	?	24.4%	9.0%	5.22µM*	1.5%
O=C(NCc1ccccc1)C1=C[C@H](c2coc3ccccc3c2=O)C[C@H](OCCCCO)O1	1.2%	?	-9.6%[8.37 µM]	-1.8%	10.4µM*	2.0%
COc1ccc(Nc2nccc(-c3ccc(C#N)cc3)n2)cc1	-3.8%	-19.4%	-21.7%	-1.9%	5.86µM*	-1.4%
Cn1c(=O)c(C(=O)COC(=O)c2cc(C(F)(F)F)nc3ccccc23)c(N)n(Cc2ccccc2)c1=O	?	11.7µM*	-10.1%[8.37 µM]	-3.2%	?	/
C[C@@H]1Cc2c(O)c(O)cc(O)c2C(=O)O1	-0.7%	?	-6.9%	-0.9%	26.5%	?
Cc1ccc(C(=O)CN(CCC(=O)O)C(=O)c2ccncc2)cc1	/	30.4%	18.3%	-19.8%	6.8%	-5.1%
COC(=O)c1[nH]c2ccccc2c1NC(=O)CN1CCN(c2cccc(Cl)c2)CC1	-51.5%	3.29µM*	?	1.0%	3.8%	-4.3%
COC(=O)c1ccc(O)cc1	0.3%	40.1%	24.2%	0.3%	19.5%	3.9%
COc1ccc(N(CC(=O)NCCSCc2ccc(Cl)cc2)S(C)(=O)=O)cc1Cl	10.2%	-15.5%	8.0%	-5.8%	-29.8%	-9.0%
C=CCn1c(O)c(C(C)=NCCC(c2ccccc2)c2ccccc2)c(=O)[nH]c1=O	6.6%	-12.8%	18.0%	9.0%	11.7µM*	18.8%
C(=C\c1ccccc1)/CSc1nnc(-c2ccccn2)n1Cc1ccco1	-46.7%	?	10µM*	-11.5%	/	2.5%
COc1ccc(CN2C(=O)c3ccccc3C2c2nnnn2-c2c(C)cccc2C)cc1OC (centres undefined)	/	/	/	/	/	-5.9%
CN1N=C(C(=O)Nc2ccc3c(c2)CCC3)CCC1=O	/	70.1%	-18.6%	-1.0%	121.0%	-9.7%
SMILES	NS1 function inh	Pf growth 48h	HCV inhibitor	SARS PLP yeast	Pf growth 96h	AMA1-RON2 inh
NCCc1c(Cc2ccccc2)[nH]c2ccccc12	/	/	-19.0%	/	/	-17.2%
COc1ccc(C2CC(=O)c3cnc(N4CCN(Cc5ccccc5)CC4)nc3C2)cc1 (centres undefined)	-9.3%	11.7µM*	?	-4.1%	11.6%	-9.5%
CC(=O)O[C@H]1[C@H]2O[C@]23[C@@H]2CC[C@]4(O)C[C@@H](O)CC[C@]4(C)C2CC[C@]3(C)[C@H]1c1ccc(=O)oc1 (some centres undefined)	/	20.0%	3.16µM*	4.8%	-0.6%	10.9%
O=C(Cc1cc(=O)[nH][nH]1)N/N=C/c1cccc(Cl)c1Cl	10µM*	?	-0.1%	9.4%	?	75.1%
C=C1c2ccccc2S(=O)(=O)N(Cc2ccccc2)C1COCc1ccccc1 (centres undefined)	4.7%	?	-3.1%	-2.5%	?	-18.9%
COC(=O)c1c(C)n(Cc2ccco2)c2ccc(O)cc12	0.6%	18.9%	?	-6.8%	/	-20.4%
O=C1c2ccccc2S(=O)(=O)N1Cc1cc(=O)n2ccsc2n1	-0.2%	?	-3.5%	?	13.1µM*	-9.8%
Cc1cc(C(=O)Nc2ccc3ccccc3c2)oc1C	-48.6%	116.6%	11.2µM*	-52.0%	-22.8%	-19.6%
COc1ccc(C)cc1Nc1n[n+](-c2ccccc2)c(-c2c(Cl)cccc2Cl)s1	-1.5%	10.4µM*	-24.3%[8.37 µM]	-6.1%	7.38µM*	?
Cc1nnsc1S(=O)c1ccc(Cl)c(Cl)c1 (centres undefined)	6.1%	/	-24.6%	-1.0%	5.22µM*	-5.0%
Cc1cc2cc(CN(Cc3cccs3)C(=S)NCc3ccco3)c(=O)[nH]c2cc1C	6.1%	-27.9%	11.2µM*	20.3%	?	-9.8%
CC(=O)c1ccc(N/N=C(/C(N)=O)C2=NC(C)(C)Cc3ccccc32)cc1	-22.8%	?	?	-5.8%	5.0%	?
CN(Cc1ccc(Cl)cc1)C(=O)CCl	/	?	?	-16.0%	?	-7.8%
Cc1cc(NC(=O)CSc2nnc(COc3cccc(C)c3C)n2Cc2ccco2)no1	4.3%	22.4%	11.7%	-2.8%	58.5%	-3.3%
Cc1ccc(NC2CCCN(C(=O)CSc3ccncc3)C2)cc1C (centres undefined)	11.3%	-25.5%	-3.3%	-3.4%	13.1µM*	-9.7%
CC1Oc2cc3c(-c4c(O)cc(O)c5c(O)c6c(cc45)OC(C)C(C)C6=O)c(O)cc(O)c3c(O)c2C(=O)C1C (centres undefined)	17.7%	0.37µM*	?	1.6%	0.522µM*	-14.8%

Screens from PubChem BioAssay.
